Laboratory results from the supplement of paper PMC10849652.
Targets with a hit are over-represented here; the source holds about 8,800 in all. About 0.5% of all pairs of compound and target were hits.

Key:
Experiment in all cases: log2 fold change, soluble protein after heating vs DMSO (PISA); higher = thermal stabilisation; K562 lysate, 10 uM; active = over 0.2 and 3.5 SD of the protein, either way, in both replicates (recomputed)
erlotinib = compound: C#Cc1cccc(Nc2ncnc3cc(OCCOC)c(OCCOC)cc23)c1 [erlotinib]
Method in brief: (§1)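 Pellets of K562 cells were dounce-homogenised in PBS pH 7.4 with 1 mM MgCl2, and the crude extract was held at 1 mg/mL protein for a 30 min treatment with 10 μM compound. Aliquots were heated for 3 min over 48°C-58°C and pooled before NP-40 was added to 0.5% at 4°C. The supernatant from 21,000xg for 90 min was quantified by TMTpro 16plex LC-MS/MS with channel sums equalised. Values are reported from duplicates as log-two fold change in thermal stability relative to solvent controls.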

[1] = compound: C/C(=N\NC(=O)C1=CC(=CC=C1)S(=O)(=O)N2CCOCC2)/C3=C(C=CC(=C3)Cl)O
Method in brief: as §1

[2] = compound: C1=CC(=CC=C1C2=NC3=C(N2)C=C(C=C3)C(=O)N)OC4=CC=C(C=C4)Cl
Method in brief: as §1

[3] = compound: C1=CC2=C(C=CC(=C2)/C=C\3/C(=O)NC(=NCC4=CC=CS4)S3)N=C1
Method in brief: as §1

[4] = compound: C1=CC2=NC=CN=C2C=C1/C=C/3\C(=O)NC(=O)S3
Method in brief: as §1

[5] = compound: C1=CC=C(C=C1)C2=NC(=C(N2)C3=CC=NC=C3)C4=CC(=C(C=C4)Cl)O
Method in brief: as §1

[6] = compound: C1=CC=C2C(=C1)C3=NNC4=CC=CC(=C43)C2=O
Method in brief: as §1

[7] = compound: C1CCN(C1)C(=O)NC2=CC=CC(=C2)NC3=NC=C(C(=N3)NCCC4=CN=CN4)Br
Method in brief: as §1

[8] = compound: C1CN(CCC1(CC2=CC=C(C=C2)Cl)N)C3=NC=NC4=C3C=CN4
Method in brief: as §1

IRAK-1-4 Inhibitor I = compound: C1COCCN1CCN2C3=CC=CC=C3N=C2NC(=O)C4=CC(=CC=C4)[N+](=O)[O-] [IRAK-1-4 Inhibitor I]
Method in brief: as §1

ibrutinib = compound: C=CC(=O)N1CCC[C@@H](n2nc(-c3ccc(Oc4ccccc4)cc3)c3c(N)ncnc32)C1 [ibrutinib]
Method in brief: as §1

[9] = compound: CC(=O)c1cnc2ccc(-c3cc(Cl)c(O)c(Cl)c3)nc2c1N[C@H]1CC[C@H](CN(C)C)CC1
Method in brief: as §1

ralimetinib = compound: CC(C)(C)Cn1c(N)nc2ccc(-c3[nH]c(C(C)(C)C)nc3-c3ccc(F)cc3)nc21 [ralimetinib]
Method in brief: as §1

[10] = compound: CC(C)(O)CC(=O)NCCn1ccc2ncnc(Nc3ccc(Oc4cccc(C(F)(F)F)c4)c(Cl)c3)c21
Method in brief: as §1

[11] = compound: CC(C)C1=C2N=C(C=C(N2N=C1)NCC3=CC=CC=C3)NCCCCCCN
Method in brief: as §1

[12] = compound: CC1=C(C(CC(=O)N1)C2=CC=C(C=C2)C(F)(F)F)C(=O)NC3=C(C=C4C(=C3)C=NN4)F
Method in brief: as §1

[13] = compound: CC1=C(C2=C(C=C1)C(=O)C3=CC=CC=C3N2CCCN)C
Method in brief: as §1

[14] = compound: CC1=C(C=C(C=C1)NC(=O)C2=CC(=CC=C2)C(C)(C)C#N)NC3=CC4=C(C=C3)N=CN(C4=O)C
Method in brief: as §1

[15] = compound: CC1=C(C=C(C=C1)NC(=O)C2=CC(=CC=C2)N(C)C)NC(=O)C3=CC=C(C=C3)O
Method in brief: as §1

[16] = compound: CC1=CC=C(C=C1)SC2=C3C=C(SC3=CN=C2)C(=O)N
Method in brief: as §1

Measured: log2 fold change

PPP4R2 (UniProt Q9NY27)
UniProt Q9NY27, sequence (Q9NY27 whole entry, looked up): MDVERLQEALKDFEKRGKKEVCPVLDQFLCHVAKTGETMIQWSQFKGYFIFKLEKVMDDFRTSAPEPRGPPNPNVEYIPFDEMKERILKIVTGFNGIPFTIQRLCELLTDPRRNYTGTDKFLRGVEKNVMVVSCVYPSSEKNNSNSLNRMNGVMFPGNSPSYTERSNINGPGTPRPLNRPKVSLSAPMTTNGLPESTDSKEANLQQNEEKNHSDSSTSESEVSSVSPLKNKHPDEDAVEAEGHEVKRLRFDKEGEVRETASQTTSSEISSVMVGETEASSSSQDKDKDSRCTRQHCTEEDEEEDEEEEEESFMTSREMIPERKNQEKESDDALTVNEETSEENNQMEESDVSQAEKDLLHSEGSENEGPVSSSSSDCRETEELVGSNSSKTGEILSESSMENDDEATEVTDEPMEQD
inactive: erlotinib 0.004 | [1] -0.007 | [2] 0.025 | [3] 0.063 | [4] -0.029 | [5] -0.02 | [6] 0.013 | [7] 0.004 | [8] 0.004 | IRAK-1-4 Inhibitor I 0.012 | ibrutinib -0.012 | [9] -0.007 | ralimetinib -0.015 | [10] -0.058 | [11] 0.003 | [12] 0 | [13] 0 | [14] -0.007 | [15] 0.003 | [16] -0.019

PRKAR2A (UniProt P13861)
UniProt P13861, sequence (P13861 whole entry, looked up): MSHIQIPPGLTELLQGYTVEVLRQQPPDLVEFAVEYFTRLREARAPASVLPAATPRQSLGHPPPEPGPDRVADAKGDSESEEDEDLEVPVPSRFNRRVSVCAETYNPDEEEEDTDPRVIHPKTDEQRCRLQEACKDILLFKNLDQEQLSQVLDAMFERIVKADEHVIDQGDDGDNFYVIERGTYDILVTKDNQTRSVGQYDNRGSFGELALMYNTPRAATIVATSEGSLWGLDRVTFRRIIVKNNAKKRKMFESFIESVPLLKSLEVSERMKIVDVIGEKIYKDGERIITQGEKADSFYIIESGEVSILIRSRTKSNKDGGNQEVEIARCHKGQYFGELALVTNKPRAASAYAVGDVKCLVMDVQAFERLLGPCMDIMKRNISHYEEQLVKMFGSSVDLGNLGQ
inactive: erlotinib 0.001 | [1] 0.032 | [2] 0.02 | [3] -0.02 | [4] -0.009 | [5] 0 | [6] -0.029 | [8] -0.212 | IRAK-1-4 Inhibitor I -0.06 | ibrutinib 0.044 | [9] -0.064 | ralimetinib 0.033 | [10] -0.032 | [11] 0.018 | [12] 0.015 | [13] 0.005 | [14] 0 | [15] 0.011 | [16] 0.036
active: [7] -0.252

PDF (UniProt Q9HBH1)
inactive: erlotinib 0.033 | [1] 0.07 | [2] -0.072 | [3] 0.005 | [4] -0.066 | [5] 0.066 | [6] -0.013 | [7] 0.047 | [8] -0.063 | IRAK-1-4 Inhibitor I 0.055 | ibrutinib 0.054 | [9] 0.016 | ralimetinib -0.014 | [10] 0.066 | [11] 0.001 | [12] 0.01 | [13] 0.07 | [14] 0.048 | [15] -0.018 | [16] 0.059

PFKP (UniProt Q01813)
UniProt Q01813, sequence (Q01813 whole entry, looked up): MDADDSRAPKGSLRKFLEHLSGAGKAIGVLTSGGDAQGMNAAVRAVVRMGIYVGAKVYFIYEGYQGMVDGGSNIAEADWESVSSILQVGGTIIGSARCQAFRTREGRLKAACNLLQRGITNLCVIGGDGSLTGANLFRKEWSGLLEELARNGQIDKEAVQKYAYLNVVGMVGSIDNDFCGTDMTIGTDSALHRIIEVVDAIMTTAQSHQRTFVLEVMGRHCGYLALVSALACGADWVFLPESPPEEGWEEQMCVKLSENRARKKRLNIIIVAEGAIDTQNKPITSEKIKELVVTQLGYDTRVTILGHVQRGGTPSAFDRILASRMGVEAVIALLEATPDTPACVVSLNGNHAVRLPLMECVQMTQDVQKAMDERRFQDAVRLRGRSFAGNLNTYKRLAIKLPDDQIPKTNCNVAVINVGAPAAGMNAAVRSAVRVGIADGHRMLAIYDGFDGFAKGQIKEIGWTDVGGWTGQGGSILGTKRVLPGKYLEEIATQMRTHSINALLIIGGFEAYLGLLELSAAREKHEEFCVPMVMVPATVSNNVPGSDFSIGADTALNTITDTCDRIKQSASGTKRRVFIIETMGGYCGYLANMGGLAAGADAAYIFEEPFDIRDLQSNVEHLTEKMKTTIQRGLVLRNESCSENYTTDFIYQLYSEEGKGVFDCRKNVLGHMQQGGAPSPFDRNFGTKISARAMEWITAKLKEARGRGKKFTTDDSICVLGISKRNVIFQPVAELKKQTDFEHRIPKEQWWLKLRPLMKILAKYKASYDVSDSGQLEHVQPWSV
inactive: erlotinib -0.01 | [1] -0.006 | [2] 0.019 | [3] -0.001 | [4] -0.01 | [5] 0 | [6] 0.032 | [7] 0.033 | [8] 0.031 | IRAK-1-4 Inhibitor I -0.003 | ibrutinib -0.001 | [9] 0.009 | ralimetinib 0.004 | [10] -0.029 | [11] 0.001 | [12] -0.015 | [13] 0.007 | [14] 0.003 | [15] 0.002 | [16] 0.062

PFKFB2 (UniProt O60825)
inactive: erlotinib -0.007 | [1] -0.012 | [2] 0.03 | [3] -0.004 | [4] 0.005 | [5] -0.02 | [6] 0.02 | [7] -0.004 | [8] 0.002 | IRAK-1-4 Inhibitor I -0.001 | ibrutinib -0.007 | [9] -0.014 | ralimetinib 0.035 | [10] -0.017 | [11] -0.016 | [12] 0.006 | [13] -0.001 | [14] -0.013 | [15] -0.011 | [16] -0.001

PFKFB3 isoform 4 (UniProt Q16875)
inactive: erlotinib -0.006 | [1] -0.021 | [2] 0.028 | [3] -0.033 | [4] 0.011 | [5] -0.034 | [6] -0.035 | [7] 0.032 | [8] 0.002 | IRAK-1-4 Inhibitor I 0.004 | ibrutinib -0.015 | [9] 0.11 | ralimetinib 0.044 | [10] -0.003 | [11] 0 | [12] 0.027 | [13] 0.003 | [14] 0.011 | [15] -0.019 | [16] 0.148

PTPN7 isoform 3 (UniProt P35236)
UniProt P35236, sequence (P35236 whole entry, looked up): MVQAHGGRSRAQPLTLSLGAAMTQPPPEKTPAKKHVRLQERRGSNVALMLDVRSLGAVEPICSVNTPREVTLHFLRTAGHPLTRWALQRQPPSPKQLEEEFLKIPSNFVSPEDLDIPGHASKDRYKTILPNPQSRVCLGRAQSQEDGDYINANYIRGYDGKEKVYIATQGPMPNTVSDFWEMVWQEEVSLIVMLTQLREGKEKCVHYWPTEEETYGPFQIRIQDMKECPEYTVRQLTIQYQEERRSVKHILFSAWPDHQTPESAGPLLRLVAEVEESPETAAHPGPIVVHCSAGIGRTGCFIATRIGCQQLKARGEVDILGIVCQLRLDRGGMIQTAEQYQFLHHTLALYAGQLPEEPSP
inactive: erlotinib 0.032 | [1] -0.002 | [2] -0.028 | [3] -0.06 | [4] -0.026 | [5] -0.008 | [6] -0.03 | [7] 0.009 | [8] 0.045 | IRAK-1-4 Inhibitor I 0.021 | ibrutinib 0.018 | [9] 0.027 | ralimetinib 0.066 | [10] -0.021 | [11] -0.044 | [12] -0.023 | [13] -0.053 | [14] -0.07 | [15] 0.005 | [16] 0.032

PLIN2 (UniProt Q99541)
UniProt Q99541, sequence (Q99541 whole entry, looked up): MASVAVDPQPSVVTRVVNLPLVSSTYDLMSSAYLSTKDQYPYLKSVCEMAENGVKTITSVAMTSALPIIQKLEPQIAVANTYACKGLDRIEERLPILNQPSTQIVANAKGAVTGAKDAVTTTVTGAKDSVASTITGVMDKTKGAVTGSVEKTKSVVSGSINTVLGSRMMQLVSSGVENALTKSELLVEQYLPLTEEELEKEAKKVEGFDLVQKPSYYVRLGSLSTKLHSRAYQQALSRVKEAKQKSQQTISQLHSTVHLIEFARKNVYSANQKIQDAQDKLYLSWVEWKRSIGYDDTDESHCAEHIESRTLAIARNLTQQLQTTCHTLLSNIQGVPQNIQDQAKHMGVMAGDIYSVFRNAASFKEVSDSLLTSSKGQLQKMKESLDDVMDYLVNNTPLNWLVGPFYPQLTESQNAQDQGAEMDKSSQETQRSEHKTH
inactive: erlotinib 0.013 | [1] 0.024 | [2] -0.093 | [3] 0.004 | [4] 0.028 | [5] -0.015 | [6] -0.045 | [7] 0.021 | [8] -0.042 | IRAK-1-4 Inhibitor I 0 | ibrutinib 0.015 | [9] 0.031 | ralimetinib -0.014 | [10] -0.022 | [11] -0.001 | [12] 0.069 | [13] -0.007 | [14] 0.016 | [15] 0.025 | [16] 0

POLR2B (UniProt P30876)
inactive: erlotinib 0.031 | [1] 0.019 | [2] -0.014 | [3] 0.012 | [4] -0.016 | [5] -0.008 | [6] -0.024 | [7] 0.002 | [8] -0.004 | IRAK-1-4 Inhibitor I -0.007 | ibrutinib -0.011 | [9] -0.017 | ralimetinib 0.025 | [10] -0.018 | [11] 0.005 | [12] 0.029 | [13] -0.031 | [14] -0.014 | [15] 0.028 | [16] 0.032

PIK3R1 (UniProt P27986)
inactive: erlotinib -0.027 | [1] -0.4 | [2] 0.008 | [3] 0.069 | [5] 0.076 | [6] 0.089 | [7] -0.015 | [8] 0 | IRAK-1-4 Inhibitor I 0.1 | ibrutinib -0.018 | [9] 0.302 | ralimetinib -0.003 | [10] -0.06 | [11] -0.008 | [12] -0.006 | [13] 0.027 | [14] -0.013 | [15] -0.006 | [16] 0.019
active: [4] 0.348

PDXK (UniProt O00764)
UniProt O00764, sequence (O00764 whole entry, looked up): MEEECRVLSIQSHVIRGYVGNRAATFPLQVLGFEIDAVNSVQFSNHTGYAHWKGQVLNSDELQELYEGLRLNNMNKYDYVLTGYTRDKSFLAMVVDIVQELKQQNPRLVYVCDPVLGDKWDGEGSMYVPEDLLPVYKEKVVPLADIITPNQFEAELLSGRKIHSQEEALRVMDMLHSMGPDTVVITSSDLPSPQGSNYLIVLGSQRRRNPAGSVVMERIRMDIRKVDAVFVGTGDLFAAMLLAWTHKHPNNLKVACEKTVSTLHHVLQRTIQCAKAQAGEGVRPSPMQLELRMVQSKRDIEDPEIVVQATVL
inactive: erlotinib -0.003 | [1] 0.02 | [2] 0.103 | [3] -0.019 | [4] -0.02 | [5] -0.008 | [6] 0.021 | [7] 0.037 | [8] -0.012 | IRAK-1-4 Inhibitor I 0.018 | ibrutinib 0.007 | [9] 0.014 | ralimetinib 0.01 | [10] -0.006 | [11] -0.009 | [12] 0.017 | [13] -0.058 | [14] 0.016 | [15] -0.029 | [16] -0.001

PPCDC (UniProt Q96CD2)
UniProt Q96CD2, sequence (Q96CD2 whole entry, looked up): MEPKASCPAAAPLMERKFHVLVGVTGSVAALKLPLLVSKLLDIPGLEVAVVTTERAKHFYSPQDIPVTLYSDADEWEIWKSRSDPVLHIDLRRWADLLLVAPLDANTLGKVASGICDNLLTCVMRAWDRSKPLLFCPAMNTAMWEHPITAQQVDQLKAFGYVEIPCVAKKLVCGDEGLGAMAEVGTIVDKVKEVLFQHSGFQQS
inactive: erlotinib -0.019 | [1] 0.075 | [2] 0.033 | [3] -0.115 | [4] 0.004 | [5] 0.002 | [6] -0.115 | [7] -0.05 | [8] 0.084 | IRAK-1-4 Inhibitor I 0.023 | ibrutinib 0.016 | [9] 0.023 | ralimetinib 0.067 | [10] -0.157 | [11] 0.064 | [12] -0.023 | [13] -0.033 | [14] 0.019 | [15] -0.041 | [16] 0.003

PCBP3 (UniProt P57721)
UniProt P57721, sequence (P57721 whole entry, looked up): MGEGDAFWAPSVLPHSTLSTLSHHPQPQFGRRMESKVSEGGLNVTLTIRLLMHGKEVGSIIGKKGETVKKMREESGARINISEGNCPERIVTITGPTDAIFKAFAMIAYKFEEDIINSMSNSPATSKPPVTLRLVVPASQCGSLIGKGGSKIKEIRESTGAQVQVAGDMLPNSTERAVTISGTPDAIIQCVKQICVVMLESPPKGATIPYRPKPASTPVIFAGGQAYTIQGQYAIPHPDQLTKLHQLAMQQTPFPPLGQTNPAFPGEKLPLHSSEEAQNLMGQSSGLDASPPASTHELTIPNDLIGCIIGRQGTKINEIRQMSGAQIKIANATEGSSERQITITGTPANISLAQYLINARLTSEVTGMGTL
inactive: erlotinib 0.005 | [1] 0.028 | [2] 0.021 | [3] -0.031 | [4] 0.02 | [5] 0.02 | [6] 0.029 | [7] -0.003 | [8] 0.021 | IRAK-1-4 Inhibitor I -0.005 | ibrutinib -0.026 | [9] -0.007 | ralimetinib -0.005 | [10] -0.021 | [11] 0 | [12] -0.04 | [13] -0.006 | [14] 0.053 | [15] -0.02 | [16] -0.028

POC5 (UniProt Q8NA72)
UniProt Q8NA72, sequence (Q8NA72 whole entry, looked up): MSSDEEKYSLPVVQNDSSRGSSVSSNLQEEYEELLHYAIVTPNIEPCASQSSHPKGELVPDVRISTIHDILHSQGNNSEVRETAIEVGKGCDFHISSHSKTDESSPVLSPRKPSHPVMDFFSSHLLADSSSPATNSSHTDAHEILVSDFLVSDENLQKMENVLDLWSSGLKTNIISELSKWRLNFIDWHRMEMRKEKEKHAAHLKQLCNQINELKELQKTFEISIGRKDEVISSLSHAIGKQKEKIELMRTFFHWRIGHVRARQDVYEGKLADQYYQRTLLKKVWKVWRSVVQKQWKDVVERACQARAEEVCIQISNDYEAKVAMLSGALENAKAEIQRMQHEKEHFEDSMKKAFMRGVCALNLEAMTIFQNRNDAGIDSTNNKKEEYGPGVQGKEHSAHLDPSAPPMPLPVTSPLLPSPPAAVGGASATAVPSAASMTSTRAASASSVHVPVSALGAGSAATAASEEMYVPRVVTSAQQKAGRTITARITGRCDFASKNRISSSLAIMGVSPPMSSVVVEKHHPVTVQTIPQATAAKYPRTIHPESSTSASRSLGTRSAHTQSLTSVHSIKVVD
inactive: erlotinib -0.022 | [1] -0.083 | [2] -0.01 | [3] 0.069 | [4] -0.025 | [5] 0.039 | [6] -0.144 | [7] 0.045 | [8] 0.043 | IRAK-1-4 Inhibitor I 0.069 | ibrutinib 0.013 | [9] -0.063 | ralimetinib 0.062 | [10] -0.029 | [11] 0.101 | [12] 0.015 | [13] 0.026 | [14] -0.015 | [15] 0 | [16] -0.02

PIP4P2 (UniProt Q8N4L2)
UniProt Q8N4L2, sequence (Q8N4L2 whole entry, looked up): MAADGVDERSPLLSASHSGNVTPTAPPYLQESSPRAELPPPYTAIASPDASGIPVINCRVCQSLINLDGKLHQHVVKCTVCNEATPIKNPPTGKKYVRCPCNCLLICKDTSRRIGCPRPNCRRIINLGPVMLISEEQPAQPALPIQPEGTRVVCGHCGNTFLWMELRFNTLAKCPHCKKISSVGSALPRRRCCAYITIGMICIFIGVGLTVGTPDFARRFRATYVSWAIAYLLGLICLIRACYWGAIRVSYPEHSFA
inactive: erlotinib 0.023 | [1] 0.039 | [2] -0.03 | [3] 0.032 | [4] -0.076 | [5] 0.019 | [6] -0.029 | [7] 0.034 | [8] 0.022 | IRAK-1-4 Inhibitor I -0.054 | ibrutinib 0.034 | [9] 0.138 | ralimetinib -0.025 | [10] -0.023 | [11] -0.08 | [12] -0.015 | [13] -0.061 | [14] 0.013 | [15] 0.008 | [16] -0.096

PES1 (UniProt O00541)
UniProt O00541, sequence (O00541 whole entry, looked up): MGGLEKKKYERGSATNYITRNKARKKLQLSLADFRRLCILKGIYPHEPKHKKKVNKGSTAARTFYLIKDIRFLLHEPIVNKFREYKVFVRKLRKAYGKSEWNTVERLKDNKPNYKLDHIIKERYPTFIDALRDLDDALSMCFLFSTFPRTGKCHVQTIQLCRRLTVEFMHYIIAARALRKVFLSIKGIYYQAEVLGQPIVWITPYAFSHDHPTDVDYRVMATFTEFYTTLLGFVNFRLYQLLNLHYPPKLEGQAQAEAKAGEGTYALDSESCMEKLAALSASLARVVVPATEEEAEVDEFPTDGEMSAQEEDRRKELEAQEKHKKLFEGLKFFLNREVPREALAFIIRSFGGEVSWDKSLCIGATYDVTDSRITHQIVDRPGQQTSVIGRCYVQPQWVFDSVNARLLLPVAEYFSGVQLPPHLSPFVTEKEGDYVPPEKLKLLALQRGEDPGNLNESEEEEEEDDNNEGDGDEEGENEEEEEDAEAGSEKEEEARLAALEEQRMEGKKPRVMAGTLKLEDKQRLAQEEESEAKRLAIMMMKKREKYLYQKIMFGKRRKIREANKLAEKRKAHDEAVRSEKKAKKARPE
inactive: erlotinib 0 | [1] -0.071 | [2] -0.014 | [3] -0.044 | [4] -0.001 | [5] 0.001 | [6] -0.012 | [7] 0.025 | [8] -0.056 | IRAK-1-4 Inhibitor I 0.037 | ibrutinib 0.016 | [9] 0.017 | ralimetinib 0.031 | [10] -0.03 | [11] 0.006 | [12] 0.013 | [13] -0.052 | [14] 0.012 | [15] 0.003 | [16] 0.007
